In PubChem BioAssay:
Calls of active or inactive are those of the source. Unless noted, how the calls were made is not given here.

Tests used:
[1] = test system: XIP peptide (Xip251-270) binding; assay: small-molecule binders of XIP peptide, primary screen, biochemical, small-molecule microarray, fluorescence 635/667 nm, 0.1 µg/mL protein (AID 1182); details: fluorescent protein binding, 635 nm, higher = more signal, called active from +8 up or from −8 down
XIP peptide (Xip251-270) = assay: small-molecule binders of XIP peptide, primary screen, biochemical, small-molecule microarray, fluorescence 635/667 nm, 0.5 µg/mL protein (AID 1183); details: small-molecule microarray binding, fluorescence 635 nm; higher = more signal
[2] = Plasmodium falciparum growth inhibition, primary screen, strain 3D7, DAPI fluorescence, 100 nL (AID 1184);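 further: parasites grown inside human red blood cells in medium with human serum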; details: P. falciparum 3D7 growth, 3 d, higher = more signal
[3] = target: Homeobox protein Hox-A13 (Mus musculus) (UniProt Q62424); assay: inhibitors of HoxA13-DNA binding, primary screen, biochemical, fluorescence polarization, labeled oligonucleotide (AID 1185); details: 15 min, higher = more signal, called active from +8 up or from −8 down
Chain of Homeobox protein Hox-A13 (Mus musculus) (Q62424 whole entry, looked up): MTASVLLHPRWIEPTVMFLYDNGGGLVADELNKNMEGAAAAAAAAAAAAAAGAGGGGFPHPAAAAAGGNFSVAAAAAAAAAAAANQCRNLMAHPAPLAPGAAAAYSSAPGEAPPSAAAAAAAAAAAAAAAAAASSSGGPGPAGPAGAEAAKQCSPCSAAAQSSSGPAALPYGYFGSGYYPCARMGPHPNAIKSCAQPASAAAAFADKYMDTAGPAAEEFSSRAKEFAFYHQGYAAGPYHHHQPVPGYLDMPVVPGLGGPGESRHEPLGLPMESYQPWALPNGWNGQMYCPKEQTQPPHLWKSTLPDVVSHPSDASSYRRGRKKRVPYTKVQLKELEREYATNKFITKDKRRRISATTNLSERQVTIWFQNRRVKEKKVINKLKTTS

[4] = inhibitors of hydroxyurea-induced Chk1 phosphorylation, primary screen, imaging, HeLa, phospho-Chk1 antibody, percent positive cells (AID 1186); details: hydroxyurea-induced phospho-Chk1 immunofluorescence imaging, higher = more signal
[5] = inhibitors of hydroxyurea-induced Chk1 phosphorylation, primary screen, imaging, HeLa, phospho-Chk1 nuclear intensity (AID 1187); details: hydroxyurea-induced phospho-Chk1 immunofluorescence imaging, higher = more signal

Row | Structure (SMILES) | composite z-score [1] | composite z-score (XIP peptide (Xip251-270)) | z-score [2] | z-score [3] | z-score [4] | z-score [5]
1 | O=C1O[C@@H](c2ccccc2)[C@@H](c2ccccc2)N2[C@@H](c3ccc(O)cc3)[C@]3(C(=O)Nc4ccccc43)[C@@H](C(=O)O)[C@H]12 | 1.27 (inactive) | 0.632 | -1.73 | -4.72 (inactive) | 0.482 (inactive) | 0.166 (inactive)
2 | C=C(/C(=C/C[C@@H](OC(=O)c1ccncc1)c1ccc(OCCO)cc1)c1cnc2ccccc2c1)C(C)C | -0.214 (inactive) | 0.565 | -2.84 | -5.46 (inactive) | -0.452 (inactive) | -0.051 (inactive)
3 | COC(=O)[C@@]1(Cc2ccc(OC)cc2)[C@H]2c3cc(C(=O)N4CCCC4)n(Cc4cc(F)c(F)c(F)c4)c3C[C@H]2CN1C(=O)c1ccccc1 | 0.902 (inactive) | 0.604 | -1.56 | -2.27 (inactive) | -0.345 (inactive) | -0.868 (inactive)
